These sequences were tested against ZMAT5 (assay: pooled miR-30 sensor sort-seq; sequence = guide strand). Details: shRNA.
TACCAGACCTTCTTGGCCTTGA was tested, and the sensor-assay potency score (higher = more potent) was 0.178. For TACTGGAAGACAGTGGTTCTGA, the sensor-assay potency score (higher = more potent) was 0.107. In the case of ATCTCGGAACATGTCGTACCAG, the sensor-assay potency score (higher = more potent) is reported as -1.24. TTGTTCTGCTCATCCAGCAAGA showed a sensor-assay potency score (higher = more potent) of -0.992. TTGGAGCCAAAGTCGCACTGGC showed a sensor-assay potency score (higher = more potent) of -0.262. TCTCGCTCTGACATGTGGGAAA was tested, and the sensor-assay potency score (higher = more potent) was -1.37. Work on TGCATCTCGGAACATGTCGTAC yielded a sensor-assay potency score (higher = more potent) of -1.55. With TCTGACATGTGGGAAAATCTGC the sensor-assay potency score (higher = more potent) was -0.533. In the case of AAAATCTGCAGTTGGAGCCAAA, the sensor-assay potency score (higher = more potent) is reported as -1.1. With ATGTCGTACCAGACCTTCTTGG the sensor-assay potency score (higher = more potent) was -1.05.

These sequences were tested against ZMYM3 in the same assay as above. Details: shRNA.
TTTGTGACACACTTGAGCGTAG gave a sensor-assay potency score (higher = more potent) of 0.22. With TACACTGGGATTAATGTCCAGA the sensor-assay potency score (higher = more potent) was -0.579. Sequence TAGAACTTGACAGGGCAGCGGA has a sensor-assay potency score (higher = more potent) of -0.668. TTGTTCAGTAGACACATCCTCA gave a sensor-assay potency score (higher = more potent) of 0.00931. In the case of TTACACAGGGTCTTGCACCAGA, the sensor-assay potency score (higher = more potent) is reported as 0.022. TTGACCACAGATCCCATCCTGC showed a sensor-assay potency score (higher = more potent) of -0.277. In the case of TTGAGCTCAGCAGCTGAGCAGG, the sensor-assay potency score (higher = more potent) is reported as -1.2. Work on TTGTACAGCAGCACACAGCCTT yielded a sensor-assay potency score (higher = more potent) of -0.282. In the case of AAACAGGTCACAGTCTTCCAGG, the sensor-assay potency score (higher = more potent) is reported as -1.1. With TTCTGTTTGACTTCCTTTGGAC the sensor-assay potency score (higher = more potent) was 0.00295. For TTGTCTGTGCTCTCCAAGGTAG, the sensor-assay potency score (higher = more potent) was -0.839. With TTGGACTTCATCTCCACCTTGC the sensor-assay potency score (higher = more potent) was 0.519.
Note: reference of the scale not given here.
